# In the supplement of paper PMC8728848:
# The full list was thinned out, with the strongest signals kept by preference.
# B1: Na-CTL-1 (Necator americanus) (protein)
# chain: MQRSFLLLLVVLAGAWAVNTTIPLKLMGGFTPMKYQCVGRVSDIWADVLFLIESSDMITKSGFRQVIAFITATTKKMTIGQDEKQTRVGFITYGEEAKLIYDLDHWRSTEKLSDLVQKIPYVKSSGTNIAAAIALANKVFNSPTHRPNVPKVMVIVANGLKKGSQNPIPVATAFKDFGGIIITIEYTQYDNIQVPILKKIASEGYNIRSNDEDFSVRTLTNMLLQANCFCPDHYVPFRVNNPEFGCFVTAKIPSMWRDAAEMCRAVEEGKLVKVENEEKAAFIMKLVGPKKEAWIGLRYYGNKFQWTDGTKLNADDFNLWPEDIKELNGPHCVSMYQDQKDKKYYWRAGKCLEDMRYVCEVQPCSASNYCSEPVFMYRQKHRALLPAPPPPPN
# Columns and labels:
# Assay in all cases: glycan array binding signal (z-score within array); higher = stronger binding
# Conditions in all cases: glycan notation: IUPAC condensed, linker removed
# [1] = molecular target: Fuc(a1-2)Gal(b1-3)GalNAc(b1-3)Gal(a1-4)Gal(b1-4)Glc
# How it was run: (§1)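 Glycan array binding is given as a within-array Z-score, which can be read as non-binding when negative. The arrays, 3228 of them, came from the Consortium for Functional Glycomics database and were retained only where the protein sequence was available. Z-scores were averaged across arrays of the same protein sequence at different concentrations or buffers and across linkers.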
# [2] = molecular target: Fuc(a1-2)Gal(b1-4)GlcNAc(b1-2)Man
# How it was run: as §1
# [3] = molecular target: Fuc(a1-2)Gal(b1-4)GlcNAc(b1-3)[Fuc(a1-2)Gal(b1-4)GlcNAc(b1-6)]GalNAc
# How it was run: as §1
# [4] = molecular target: Fuc(a1-2)Gal(b1-4)[Fuc(a1-3)]GlcNAc(b1-3)Gal(b1-4)[Fuc(a1-3)]GlcNAc(b1-3)Gal(b1-4)[Fuc(a1-3)]GlcNAc
# How it was run: as §1
# [5] = molecular target: Fuc(a1-2)[Gal(a1-3)]Gal(b1-3)GalNAc
# How it was run: as §1
# [6] = molecular target: Fuc(a1-2)[Gal(a1-3)]Gal(b1-3)GlcNAc(b1-3)GalNAc
# How it was run: as §1
# [7] = molecular target: Fuc(a1-2)[Gal(a1-3)]Gal(b1-4)GlcNAc(b1-3)[Fuc(a1-2)[Gal(a1-3)]Gal(b1-4)GlcNAc(b1-6)]GalNAc
# How it was run: as §1
# [8] = molecular target: Fuc(a1-2)[Gal(a1-3)]Gal(b1-4)GlcNAc(b1-6)GalNAc
# How it was run: as §1
# [9] = molecular target: Fuc(a1-2)[GalNAc(a1-3)]Gal(b1-3)GalNAc(a1-3)[Fuc(a1-2)]Gal(b1-4)GlcNAc
# How it was run: as §1
# [10] = molecular target: Fuc(a1-2)[GalNAc(a1-3)]Gal(b1-4)[Fuc(a1-3)]GlcNAc(b1-3)GalNAc
# How it was run: as §1
# Fuc(a1-4)GlcNAc = molecular target: Fuc(a1-4)GlcNAc
# How it was run: as §1
# [11] = molecular target: Gal(a1-3)Gal(b1-3)GlcNAc(b1-6)GalNAc
# How it was run: as §1
# [12] = molecular target: Gal(a1-3)Gal(b1-4)GlcNAc(b1-2)Man(a1-3)[Gal(a1-3)Gal(b1-4)GlcNAc(b1-2)Man(a1-6)]Man(b1-4)GlcNAc(b1-4)GlcNAc
# How it was run: as §1
# Gal(b1-2)Gal = molecular target: Gal(b1-2)Gal
# How it was run: as §1
# [13] = molecular target: Gal(b1-3)GalNAc(b1-4)Gal(b1-4)Glc
# How it was run: as §1
# Gal(b1-3)GlcNAc(b1-2)Man = molecular target: Gal(b1-3)GlcNAc(b1-2)Man
# How it was run: as §1
# [14] = molecular target: Gal(b1-3)GlcNAc(b1-3)Gal(b1-4)GlcNAc(b1-3)Gal(b1-4)GlcNAc(b1-2)[Gal(b1-3)GlcNAc(b1-3)Gal(b1-4)GlcNAc(b1-3)Gal(b1-4)GlcNAc(b1-6)]Man(a1-6)[Gal(b1-3)GlcNAc(b1-3)Gal(b1-4)GlcNAc(b1-3)Gal(b1-4)GlcNAc(b1-2)Man(a1-3)]Man(b1-4)GlcNAc(b1-4)[Fuc(a1-6)]GlcNAc
# How it was run: as §1
# [15] = molecular target: Gal(b1-3)GlcNAc(b1-3)Gal(b1-4)GlcNAc(b1-6)[Gal(b1-3)GlcNAc(b1-3)]Gal(b1-4)Glc
# How it was run: as §1
# [16] = molecular target: Gal(b1-3)[Fuc(a1-4)]GlcNAc
# How it was run: as §1
# [17] = molecular target: Gal(b1-4)GlcNAc(b1-2)Man(a1-3)[Gal(b1-4)GlcNAc(b1-2)Man(a1-6)][Gal(b1-4)GlcNAc(b1-4)]Man(b1-4)GlcNAc(b1-4)[Fuc(a1-6)]GlcNAc
# How it was run: as §1
# [18] = molecular target: Gal(b1-4)GlcNAc(b1-2)Man(a1-3)[GlcNAc(b1-4)][Gal(b1-4)GlcNAc(b1-2)Man(a1-6)]Man(b1-4)GlcNAc(b1-4)GlcNAc
# How it was run: as §1
# [19] = molecular target: Gal(b1-4)GlcNAc(b1-2)Man(a1-6)[GlcNAc(b1-2)Man(a1-3)]Man(b1-4)GlcNAc(b1-4)GlcNAc
# How it was run: as §1
# [20] = molecular target: Gal(b1-4)GlcNAc(b1-2)Man(a1-6)[Man(a1-3)]Man(b1-4)GlcNAc(b1-4)GlcNAc
# How it was run: as §1
# [21] = molecular target: Gal(b1-4)GlcNAc(b1-2)[Gal(b1-4)GlcNAc(b1-6)]Man(a1-6)[Gal(b1-4)GlcNAc(b1-2)Man(a1-3)]Man(b1-4)GlcNAc(b1-4)[Fuc(a1-6)]GlcNAc
# How it was run: as §1
# [22] = molecular target: Gal(b1-4)GlcNAc(b1-3)Gal(b1-4)GlcNAc(b1-2)[Gal(b1-4)GlcNAc(b1-3)Gal(b1-4)GlcNAc(b1-6)]Man(a1-6)[Gal(b1-4)GlcNAc(b1-3)Gal(b1-4)GlcNAc(b1-2)Man(a1-3)]Man(b1-4)GlcNAc(b1-4)GlcNAc
# How it was run: as §1
# [23] = molecular target: Gal(b1-4)GlcNAc(b1-3)Gal(b1-4)GlcNAc(b1-3)Gal(b1-4)GlcNAc(b1-3)Gal(b1-4)GlcNAc(b1-2)Man(a1-3)[Gal(b1-4)GlcNAc(b1-3)Gal(b1-4)GlcNAc(b1-3)Gal(b1-4)GlcNAc(b1-3)Gal(b1-4)GlcNAc(b1-2)Man(a1-6)]Man(b1-4)GlcNAc(b1-4)[Fuc(a1-6)]GlcNAc
# How it was run: as §1
# [24] = molecular target: Gal(b1-4)GlcNAc(b1-3)Gal(b1-4)GlcNAc(b1-3)Gal(b1-4)GlcNAc(b1-3)Gal(b1-4)GlcNAc(b1-3)Gal(b1-4)GlcNAc(b1-2)Man(a1-3)[Gal(b1-4)GlcNAc(b1-3)Gal(b1-4)GlcNAc(b1-3)Gal(b1-4)GlcNAc(b1-3)Gal(b1-4)GlcNAc(b1-3)Gal(b1-4)GlcNAc(b1-2)Man(a1-6)]Man(b1-4)GlcNAc(b1-4)GlcNAc
# How it was run: as §1
# [25] = molecular target: Gal(b1-4)GlcNAc(b1-3)Gal(b1-4)GlcNAc(b1-3)[Gal(b1-4)GlcNAc(b1-3)Gal(b1-4)GlcNAc(b1-6)]GalNAc
# How it was run: as §1
# [26] = molecular target: Gal(b1-4)GlcNAc(b1-3)[Gal(b1-4)GlcNAc(b1-6)]Gal(b1-4)GlcNAc
# How it was run: as §1
# GalNAc(a1-3)Gal = molecular target: GalNAc(a1-3)Gal
# How it was run: as §1
binder,measurement,setting,value
B1,glycan array binding signal (z-score),[1],-0.262
same,glycan array binding signal (z-score),[2],0.123
same,glycan array binding signal (z-score),[3],-0.753
same,glycan array binding signal (z-score),[4],-0.334
same,glycan array binding signal (z-score),[5],-0.176
same,glycan array binding signal (z-score),[6],-0.06
same,glycan array binding signal (z-score),[7],2.8
same,glycan array binding signal (z-score),[8],-0.539
same,glycan array binding signal (z-score),[9],-0.489
same,glycan array binding signal (z-score),[10],14.8
same,glycan array binding signal (z-score),Fuc(a1-4)GlcNAc,13.6
same,glycan array binding signal (z-score),[11],-0.267
same,glycan array binding signal (z-score),[12],0.692
same,glycan array binding signal (z-score),Gal(b1-2)Gal,-0.582
same,glycan array binding signal (z-score),[13],-0.243
same,glycan array binding signal (z-score),Gal(b1-3)GlcNAc(b1-2)Man,-0.258
same,glycan array binding signal (z-score),[14],1.66
same,glycan array binding signal (z-score),[15],-0.326
same,glycan array binding signal (z-score),[16],-0.259
same,glycan array binding signal (z-score),[17],-0.149
same,glycan array binding signal (z-score),[18],0.121
same,glycan array binding signal (z-score),[19],-0.602
same,glycan array binding signal (z-score),[20],3.16
same,glycan array binding signal (z-score),[21],0.921
same,glycan array binding signal (z-score),[22],2.03
same,glycan array binding signal (z-score),[23],2.87
same,glycan array binding signal (z-score),[24],0.78
same,glycan array binding signal (z-score),[25],-0.05
same,glycan array binding signal (z-score),[26],-0.557
same,glycan array binding signal (z-score),GalNAc(a1-3)Gal,-0.696
